Experimental data as given in PubChem BioAssay AID1209 (Sanford-Burnham Center for Chemical Genomics, 2008).
About 810 (0.43%) of roughly 190,000 compounds were called active. Many of the other results were omitted from the sample, so actives are more common in it than they were. Values without a mark were called inactive. No stated cut-off is given here; in the data, active means inhibition above about 50%; inactive means the rest.

molecular target: Mannose-6-phosphate isomerase (Homo sapiens) (UniProt P34949); assay: MPI enzyme activity inhibition – biochemical, fluorescence intensity, coupled assay, primary screen (AID 1209); details: purified PMI enzyme, at 20 µM, stronger effect = higher value;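 further: plate controls were DMSO vehicle for no effect and wells lacking substrate for full effect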
Sequence (P34949 whole entry, looked up): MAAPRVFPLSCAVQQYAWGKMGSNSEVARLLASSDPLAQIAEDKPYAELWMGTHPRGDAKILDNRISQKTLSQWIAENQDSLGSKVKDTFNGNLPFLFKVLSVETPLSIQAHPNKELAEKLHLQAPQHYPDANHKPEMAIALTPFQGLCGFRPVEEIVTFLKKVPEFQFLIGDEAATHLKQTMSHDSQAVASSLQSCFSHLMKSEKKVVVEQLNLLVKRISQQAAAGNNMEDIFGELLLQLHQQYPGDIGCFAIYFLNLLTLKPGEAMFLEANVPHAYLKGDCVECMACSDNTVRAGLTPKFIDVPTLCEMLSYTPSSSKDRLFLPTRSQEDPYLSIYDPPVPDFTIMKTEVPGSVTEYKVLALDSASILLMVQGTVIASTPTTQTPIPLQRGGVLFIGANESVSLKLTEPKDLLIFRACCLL

Compound | inhibition
O=C(COC(=O)c1ccc(Cl)nc1)c1ccc2c(c1)OCCO2 | -10.6%
COc1ccc(-n2c(=S)[nH]c3sc4c(c3c2=O)CCc2ccccc2-4)cc1 | 57.8% (active)
Cc1nn(-c2ccccc2)c(N)c1Sc1cccc([N+](=O)[O-])c1 | 5.2%
CCc1sc(C(=O)Nc2ccsc2C(=O)OC)cc1Br | -4.6%
Cc1cccc(NC(=O)CSc2nnc(-c3n[nH]c4ccccc34)o2)c1 | 17.6%
O=C(CCCc1nc2ccccc2s1)Nc1ccccc1 | -15.5%
NS(=O)(=O)c1ccc(NC(=S)NCc2ccco2)cc1 | 55.4% (active)
CCOC(=O)c1sc(NC(=O)CSc2nnnn2-c2ccc(C)cc2)c(C(=O)OCC)c1C | 12.2%
O=C(CSc1nnc(-c2ccccc2)c(-c2ccccc2)n1)NC1CCS(=O)(=O)C1 (stereo not given) | -3.8%
CC(C)C(C)NC(=O)COC(=O)c1cccc(C(=O)OCC(=O)NC(C)C(C)C)n1 (stereo not given) | 21.9%
O=C(NNC(=O)c1cc(OCC(F)(F)F)ccc1OCC(F)(F)F)c1ccc(Cl)c(Cl)c1 | 16.5%
CCc1ccc(S(=O)(=O)/N=C2/C=C(Sc3ncn[nH]3)C(=O)c3ccccc32)cc1 | 98.8% (active)
O=[N+]([O-])C1=CC=C2C(=NC3(CCCCC3)N2O)C1=NCCO | 81.4% (active)
COc1ccc(/C=N/NC(=O)c2nc(-c3ccccc3)n(-c3ccccc3)n2)cc1 | 17%
O=C(Cc1ccccc1F)OCC(=O)N1CCN(C(=O)c2ccco2)CC1 | -7.8%
O=C(CSc1nc2c(sc3ccccc32)c(=O)n1CCCN1CCCC1)NCC1CCCO1 (stereo not given) | -1%
COCC(C)N1C(=O)Cc2c1nc(N)c1c(N)nc(N3CCN(c4ccccc4F)CC3)c(C#N)c21 (stereo not given) | 66.7% (active)
CC1(C)C2CCC1(CS(=O)(=O)N1CCOCC1)C(=O)C2 (stereo not given) | 7.9%
CCOc1cc(/C=C2\C(=O)N(c3ccc(C(N)=O)cc3)N=C2C)ccc1OC(=O)c1cccs1 | 59.8% (active)
CCNS(=O)(=O)c1ccc(NC(=S)NCc2ccco2)cc1 | 35.3%
CCOc1ccccc1-n1c(SCC(=O)NC2CCCC2)nnc1-c1ccoc1C | 17.9%
CC1(C)C(=O)C2(CCCCC2)C(=O)OC1c1cccn1-c1ccc([N+](=O)[O-])cc1 (stereo not given) | 2.5%
O=C(O)C1Sc2[nH]c(=O)sc2C2c3ccc(O)cc3OC(=O)C12 (stereo not given) | 24.3%

Compound | inhibition
O=Cc1ccc(O)c(O)c1 | 25.6%
O=C(N/N=C/c1ccccc1C(=O)O)C(=O)N1CCCCC1 | 2.7%
CCOC(=O)C1=C(N)Oc2cc(C)n(C)c(=O)c2C1c1ccncc1 (stereo not given) | 10%
COc1ccc(/C=N/Nc2nc(N3CCCC3)nc(N3CCCC3)n2)cc1O | -10.3%
Cc1cccc(C)c1NC(=O)C1c2cccc[n+]2CC(=O)N1Cc1cccs1 (stereo not given) | -7.5%
CCOC(=O)C1C(=O)NC(SCC(=O)OC)=C(C#N)C1c1ccccc1OCC (stereo not given) | 14.3%
COc1ccc(CNC(=O)C(c2ccco2)N(C(=O)CNS(=O)(=O)c2ccccc2)c2ccccc2C)cc1 (stereo not given) | 14%
COc1ccc(-c2csc(Nc3ccc(C)cn3)n2)cc1OC | 7.7%
COc1ccc(C(=O)Nc2nc3c(s2)Cc2cc(OC)ccc2-3)cc1 | -2.4%
COC(=O)C1=C(N)Oc2cc(C)n(C)c(=O)c2C1c1ccc(Cl)cc1 (stereo not given) | 1.3%
O=C(NNC(=O)C1CCCN(S(=O)(=O)c2cccc(F)c2)C1)C1CC1 (stereo not given) | 6.8%
O=C(CSc1nnnn1-c1ccc(F)cc1)NC1CCCCC1 | 15.6%
CCOC(=O)C(C)n1cnc2c(nnn2-c2ccc(OC)cc2)c1=O (stereo not given) | -2.7%
Cc1cc(C(=O)Nc2ccc(N3CCOCC3)cc2)c2ccccc2n1 | 6.1%
CC1(C)CNc2cc(N)ccc2S1 | 82.8% (active)
CCN(CC)c1ccc2c(C)c(Cl)c(=O)oc2c1 | -1.5%
Cc1ccc(C(=O)CSc2nsc(C)c2C#N)cc1 | 7.2%
O=C1c2ccccc2C(=O)N1CCCCN(C(=O)c1cc2ccccc2oc1=O)c1ccc(F)cc1F | 11.5%
Cc1cc(NC(=O)CSc2ncnc3ccccc23)no1 | 15.8%
CCCCN1C(=O)Cc2c1nc(N)c1c(N)nc(N(CCC)CCC)c(C#N)c21 | 21.8%
Oc1cccc(/C=N/Nc2cc(N3CCCC3)nc(N3CCCC3)n2)c1 | 41.2%
COc1ccc(S(=O)(=O)NCC(=O)N(CC(=O)NC(C)(C)C)Cc2cccs2)cc1 | 110% (active)
CCNc1nc(CSc2ccccc2)nc2sc(C)c(C)c12 | 30.5%

Compound | inhibition
CC1CCCN(S(=O)(=O)c2ccccc2[N+](=O)[O-])C1 (stereo not given) | 9.5%
NNC(=O)c1sc2cc(C(F)(F)F)cnc2c1-c1cccnc1 | 3.5%
CCOC(=O)C1CCN(CC(O)COCc2cccs2)CC1 (stereo not given) | -1.6%
Cc1ccccc1NC(=O)c1sc(NC(=O)COc2ccccc2)c(C#N)c1C | 5.1%
CCN1C(=O)c2cccc3c(N)ccc1c23 | 64.7% (active)
Cc1cccc(NCc2ccccc2O)c1C | 29%
O=[N+]([O-])c1ccc2c(c1)ncn2-c1ccccc1 | -3.3%
Cc1cc2ccccc2n1CCNC(=O)c1ccccc1 | -10.2%
O=C(O)c1cc(S(=O)(=O)N2CCOCC2)ccc1N1CCOCC1 | -1%
COc1ccc(OCC(=O)N/N=C(\C)c2cc3ccccc3o2)cc1 | 4.9%
COc1ccc([N+](=O)[O-])cc1NC(=O)CCN1CCN(C)CC1 | -0.2%
Cc1c(Cl)cccc1NC(=S)NN | 5.2%
CCOC(=O)c1sc(NC(=O)c2ccc(Br)o2)cc1C | 11.7%
COc1cc(N=C2C(=O)N3c4c(cccc42)C(C)=CC3(C)C)cc(OC)c1 | 34.1%
COC(=O)c1cccc(NC(N)=S)c1 | -7.9%
CN=C1C([N+](=O)[O-])=CC=C2C1=NC1(CCCCC1)N2O | 70.6% (active)
COc1ccc(OCc2nnc(SCC(=O)O)n2N)cc1 | 4.6%
S=C(Nc1ccccc1)N1CCN(C(=S)c2ccccc2)CC1 | 13.6%
CC1CCCC2(C1)NC(=S)N(c1ccccc1)N2 (stereo not given) | -48.4%
COc1cc(C(=O)O)nc2ccccc12 | 26.7%
Cc1oc2c(O)c(O)ccc2c(=O)c1-c1cnn(-c2ccccc2)c1 | 79.5% (active)
COc1ccc(OC)c(-c2nnc(NC(=O)C(C)Sc3nncn3C)s2)c1 (stereo not given) | 97.9% (active)
CCCN1CCCc2cc(CN)ccc21 | 50.7% (active)

Compound | inhibition
O=C(NCC1CC1)c1ccc(Nc2nc3ccc(Br)cc3[nH]2)cc1 | 84% (active)
CC(=O)/C(N=Nc1c(C)n(C)n(-c2ccccc2)c1=O)=C(\C)O | -44.4%
Cc1ccc(C(=O)N/N=C\c2ccccc2[N+](=O)[O-])cn1 | -13.1%
COc1cc(C(=O)OCC(=O)Nc2c(F)c(F)c(F)c(F)c2F)cc(OC)c1OC | -2.4%
O=C(CSc1n[nH]c(=O)[nH]c1=O)Nc1ccc(C(=O)O)cc1 | -8.4%
C(=Nc1cccc2c(N=Cc3ccco3)cccc12)c1ccco1 | 82.9% (active)
CCC(NC(C)C)C(O)c1ccc(O)c2[nH]c(=O)ccc12 (stereo not given) | 4.3%
O=C(CCc1ccccc1)Nc1ccc(N2CCOCC2)c(Cl)c1 | 11.3%
O=C1c2ccccc2C(=O)N1CCSc1n[nH]c(=S)s1 | -5.1%
Cc1ccc(O)c(C=Nc2ccc3[nH]ncc3c2)c1 | 51.9% (active)
COc1ccccc1NC(=O)CCN1CCCCCC1 | -1.2%
CC(=O)c1cnc(-c2ccccc2Cl)s1 | 0.5%
Cc1c(N2C(=O)/C(=C3/C(=O)N(C)c4ccccc43)SC2=S)c(=O)n(-c2ccccc2)n1C | 11.1%
Nc1cc2nsnc2cc1Br | 61% (active)
CC[N+](C)(CC)CC(O)COCC1COc2ccccc2O1 (stereo not given) | 19.8%
c1ccc(C2COC(c3cccs3)=N2)cc1 (stereo not given) | 9.4%
O=[N+]([O-])C1=CC=C2C(=NC3(CCCCC3)N2O)C1=NC1CCCCC1 | 87.5% (active)
CNCc1ccccc1Sc1cc(O)ccc1O | 19.1%
C/C(=N\NC(=O)CSCc1ccc(Cl)cc1)c1ccc(NC(=O)c2ccccc2)cc1 | -2.3%
Fc1cccc(Cl)c1CNc1ccc(N2CCCC2)cc1 | 87.2% (active)
COc1ccc(Cn2c(-c3ccc(Br)cc3)c[n+]3ccccc23)cc1 | -1.6%
